Here are results for 35 targets from the supplement of paper PMC10849652.

Of roughly 8,800 targets only a part is listed; those with a hit were picked by preference. About 0.5% of all pairs of compound and target were hits. A number with no mark means an inactive call.

Chain of UniProt Q6AI08 (Q6AI08 whole entry, looked up): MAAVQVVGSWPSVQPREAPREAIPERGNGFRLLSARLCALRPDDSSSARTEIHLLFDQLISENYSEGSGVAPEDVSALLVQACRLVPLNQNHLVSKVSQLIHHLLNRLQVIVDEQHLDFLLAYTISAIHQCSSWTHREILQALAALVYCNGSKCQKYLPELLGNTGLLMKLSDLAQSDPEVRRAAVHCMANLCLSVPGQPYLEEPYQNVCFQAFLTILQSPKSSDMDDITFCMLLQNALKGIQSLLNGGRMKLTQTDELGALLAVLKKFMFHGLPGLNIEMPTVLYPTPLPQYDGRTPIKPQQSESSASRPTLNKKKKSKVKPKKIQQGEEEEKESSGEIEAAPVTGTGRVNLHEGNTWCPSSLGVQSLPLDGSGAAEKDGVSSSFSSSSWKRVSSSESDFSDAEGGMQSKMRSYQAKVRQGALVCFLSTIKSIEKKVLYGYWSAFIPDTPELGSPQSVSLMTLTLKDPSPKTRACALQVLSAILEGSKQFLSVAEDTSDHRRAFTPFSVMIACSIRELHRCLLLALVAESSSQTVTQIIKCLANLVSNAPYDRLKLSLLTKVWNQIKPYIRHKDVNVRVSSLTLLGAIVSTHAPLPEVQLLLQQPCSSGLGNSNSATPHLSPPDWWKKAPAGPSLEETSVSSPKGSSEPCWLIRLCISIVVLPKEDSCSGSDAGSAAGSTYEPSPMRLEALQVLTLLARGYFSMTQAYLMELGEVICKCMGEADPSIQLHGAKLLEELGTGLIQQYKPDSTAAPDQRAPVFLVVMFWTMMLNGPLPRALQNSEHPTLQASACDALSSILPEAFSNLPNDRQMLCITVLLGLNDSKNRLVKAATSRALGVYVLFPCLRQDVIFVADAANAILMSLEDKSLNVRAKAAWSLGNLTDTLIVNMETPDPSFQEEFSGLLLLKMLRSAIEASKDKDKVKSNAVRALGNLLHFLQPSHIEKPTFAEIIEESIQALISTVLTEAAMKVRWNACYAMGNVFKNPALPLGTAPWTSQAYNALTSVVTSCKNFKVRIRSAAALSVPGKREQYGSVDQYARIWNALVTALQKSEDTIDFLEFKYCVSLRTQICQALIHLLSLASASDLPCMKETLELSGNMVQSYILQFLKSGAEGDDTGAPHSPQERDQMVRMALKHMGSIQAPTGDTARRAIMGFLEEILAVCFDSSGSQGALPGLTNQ
Chain of UniProt P52655 (P52655 whole entry, looked up): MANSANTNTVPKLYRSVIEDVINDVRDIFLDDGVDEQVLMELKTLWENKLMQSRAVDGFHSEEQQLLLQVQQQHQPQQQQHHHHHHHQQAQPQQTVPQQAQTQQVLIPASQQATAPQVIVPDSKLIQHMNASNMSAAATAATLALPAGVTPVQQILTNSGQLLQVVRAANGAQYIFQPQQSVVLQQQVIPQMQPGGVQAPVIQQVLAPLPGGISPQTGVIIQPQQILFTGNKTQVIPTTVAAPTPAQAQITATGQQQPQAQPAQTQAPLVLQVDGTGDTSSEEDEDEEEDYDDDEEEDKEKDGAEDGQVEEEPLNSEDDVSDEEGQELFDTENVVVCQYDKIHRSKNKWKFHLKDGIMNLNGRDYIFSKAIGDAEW
Chain of UniProt Q9NPR9 (Q9NPR9 whole entry, looked up): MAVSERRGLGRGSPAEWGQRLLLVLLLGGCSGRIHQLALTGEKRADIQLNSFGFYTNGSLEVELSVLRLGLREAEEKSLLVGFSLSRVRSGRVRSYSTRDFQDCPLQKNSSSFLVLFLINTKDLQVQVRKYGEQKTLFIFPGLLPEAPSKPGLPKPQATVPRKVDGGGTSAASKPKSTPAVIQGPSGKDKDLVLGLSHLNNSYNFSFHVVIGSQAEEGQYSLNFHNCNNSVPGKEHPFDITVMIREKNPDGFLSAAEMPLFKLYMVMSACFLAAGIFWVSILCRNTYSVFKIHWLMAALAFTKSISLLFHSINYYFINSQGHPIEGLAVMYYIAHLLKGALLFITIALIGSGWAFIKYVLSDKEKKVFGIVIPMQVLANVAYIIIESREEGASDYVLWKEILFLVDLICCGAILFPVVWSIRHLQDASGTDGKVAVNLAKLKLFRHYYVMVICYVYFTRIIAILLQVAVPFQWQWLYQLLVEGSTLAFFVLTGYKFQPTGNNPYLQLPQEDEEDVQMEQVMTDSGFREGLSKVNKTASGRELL
Chain of UniProt Q8NEC7 (Q8NEC7 whole entry, looked up): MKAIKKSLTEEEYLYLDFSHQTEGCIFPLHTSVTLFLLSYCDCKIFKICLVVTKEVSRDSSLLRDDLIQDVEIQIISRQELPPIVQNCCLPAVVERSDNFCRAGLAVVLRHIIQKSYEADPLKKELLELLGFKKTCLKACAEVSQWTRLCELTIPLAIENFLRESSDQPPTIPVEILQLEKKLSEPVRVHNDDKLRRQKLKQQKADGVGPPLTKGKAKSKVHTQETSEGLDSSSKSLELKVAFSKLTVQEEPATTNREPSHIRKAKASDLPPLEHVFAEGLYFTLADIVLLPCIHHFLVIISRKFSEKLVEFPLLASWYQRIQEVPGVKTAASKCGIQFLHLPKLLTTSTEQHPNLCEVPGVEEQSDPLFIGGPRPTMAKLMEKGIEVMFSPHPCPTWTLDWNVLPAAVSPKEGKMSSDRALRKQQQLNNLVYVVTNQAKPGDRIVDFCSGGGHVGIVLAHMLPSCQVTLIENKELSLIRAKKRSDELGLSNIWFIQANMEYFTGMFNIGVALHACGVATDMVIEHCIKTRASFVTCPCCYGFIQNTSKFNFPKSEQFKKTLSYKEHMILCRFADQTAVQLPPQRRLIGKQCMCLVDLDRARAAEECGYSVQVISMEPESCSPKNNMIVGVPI
Chain of UniProt Q15046 (Q15046 whole entry, looked up): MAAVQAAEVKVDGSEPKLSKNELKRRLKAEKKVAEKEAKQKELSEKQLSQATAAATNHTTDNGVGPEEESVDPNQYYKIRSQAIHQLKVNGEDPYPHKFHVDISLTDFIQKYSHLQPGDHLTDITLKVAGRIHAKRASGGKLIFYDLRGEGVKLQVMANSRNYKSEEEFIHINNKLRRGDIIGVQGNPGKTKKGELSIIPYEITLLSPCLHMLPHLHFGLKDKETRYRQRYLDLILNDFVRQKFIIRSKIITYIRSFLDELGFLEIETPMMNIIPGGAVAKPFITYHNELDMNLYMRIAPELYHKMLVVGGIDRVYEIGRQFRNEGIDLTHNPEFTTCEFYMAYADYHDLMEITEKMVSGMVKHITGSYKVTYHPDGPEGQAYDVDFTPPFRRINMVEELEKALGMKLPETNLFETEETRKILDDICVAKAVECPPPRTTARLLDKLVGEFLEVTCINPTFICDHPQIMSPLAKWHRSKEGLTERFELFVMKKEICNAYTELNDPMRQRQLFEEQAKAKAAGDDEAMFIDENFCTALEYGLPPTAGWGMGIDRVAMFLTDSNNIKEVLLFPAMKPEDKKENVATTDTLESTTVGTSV
Chain of UniProt Q14103 (Q14103 whole entry, looked up): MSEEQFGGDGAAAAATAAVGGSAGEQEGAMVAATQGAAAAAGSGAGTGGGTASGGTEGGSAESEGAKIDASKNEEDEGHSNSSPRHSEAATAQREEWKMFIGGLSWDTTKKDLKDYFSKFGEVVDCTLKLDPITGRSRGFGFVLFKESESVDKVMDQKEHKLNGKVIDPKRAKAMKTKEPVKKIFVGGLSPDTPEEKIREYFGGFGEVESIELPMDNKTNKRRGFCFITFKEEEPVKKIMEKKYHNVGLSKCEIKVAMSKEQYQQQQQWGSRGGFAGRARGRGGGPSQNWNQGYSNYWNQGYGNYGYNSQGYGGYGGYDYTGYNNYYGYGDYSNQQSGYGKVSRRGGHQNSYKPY
Chain of UniProt P55084 (P55084 whole entry, looked up): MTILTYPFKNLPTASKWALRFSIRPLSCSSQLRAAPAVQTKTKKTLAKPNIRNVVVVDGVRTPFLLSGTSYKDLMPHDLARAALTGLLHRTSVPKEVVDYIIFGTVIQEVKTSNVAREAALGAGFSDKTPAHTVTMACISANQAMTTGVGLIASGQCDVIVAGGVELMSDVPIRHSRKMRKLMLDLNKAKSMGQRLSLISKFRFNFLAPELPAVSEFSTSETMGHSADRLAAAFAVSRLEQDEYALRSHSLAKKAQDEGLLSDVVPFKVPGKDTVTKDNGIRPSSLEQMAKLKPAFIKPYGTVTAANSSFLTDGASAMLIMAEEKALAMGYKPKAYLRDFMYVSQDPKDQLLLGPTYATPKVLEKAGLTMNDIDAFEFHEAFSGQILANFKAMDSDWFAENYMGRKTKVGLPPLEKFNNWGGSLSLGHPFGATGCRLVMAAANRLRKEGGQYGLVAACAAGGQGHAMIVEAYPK
Chain of UniProt Q13547 (Q13547 whole entry, looked up): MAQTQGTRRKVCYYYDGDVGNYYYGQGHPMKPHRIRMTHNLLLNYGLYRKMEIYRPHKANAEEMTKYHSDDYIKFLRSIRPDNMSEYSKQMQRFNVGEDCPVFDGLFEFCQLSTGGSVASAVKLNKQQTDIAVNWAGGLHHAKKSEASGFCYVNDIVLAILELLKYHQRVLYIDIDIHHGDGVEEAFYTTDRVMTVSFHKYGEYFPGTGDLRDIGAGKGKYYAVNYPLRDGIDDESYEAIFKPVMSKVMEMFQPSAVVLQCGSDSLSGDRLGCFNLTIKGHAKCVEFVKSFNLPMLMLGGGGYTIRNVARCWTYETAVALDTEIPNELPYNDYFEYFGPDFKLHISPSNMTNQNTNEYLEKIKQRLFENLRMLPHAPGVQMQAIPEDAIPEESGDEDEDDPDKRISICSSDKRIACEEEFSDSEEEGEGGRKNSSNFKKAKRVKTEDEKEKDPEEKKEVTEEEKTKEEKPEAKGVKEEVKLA
Chain of UniProt Q99871 (Q99871 whole entry, looked up): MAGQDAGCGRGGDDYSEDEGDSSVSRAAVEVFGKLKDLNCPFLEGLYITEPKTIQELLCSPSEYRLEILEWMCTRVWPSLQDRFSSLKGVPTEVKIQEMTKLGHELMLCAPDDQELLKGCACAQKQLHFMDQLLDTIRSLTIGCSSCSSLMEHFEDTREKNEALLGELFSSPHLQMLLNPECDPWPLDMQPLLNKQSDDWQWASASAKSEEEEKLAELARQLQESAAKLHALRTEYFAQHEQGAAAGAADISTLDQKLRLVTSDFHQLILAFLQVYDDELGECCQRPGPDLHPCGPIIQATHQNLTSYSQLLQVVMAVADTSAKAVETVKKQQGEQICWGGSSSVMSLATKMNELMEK

Compound in one assay: C1=CC=C(C=C1)[C@H](COC2=CC3=C(C=C2)NC(=O)N3)NC(=O)C4=CC=CN(C4=O)CC5=CC(=C(C=C5)F)F
Put plainly: log2 fold change, soluble protein after heating vs DMSO (PISA); higher = thermal stabilisation; K562 lysate, 10 uM; active = over 0.2 and 3.5 SD of the protein, either way, in both replicates (recomputed). The procedure, abridged: (§1)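 Values give the log-two fold change in thermal stability against solvent controls, from duplicates. Crude K562 extract at 1 mg/mL protein, made by dounce homogenisation in PBS pH 7.4 with 1 mM MgCl2, was treated with 10 μM compound for 30 min. After 3 min heating across 48°C-58°C, aliquots were pooled, adjusted to 0.5% NP-40 at 4°C and centrifuged at 21,000xg for 90 min. The supernatant was measured by TMTpro 16plex LC-MS/MS with channel sums equalised.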
Consider GTF2A1 (UniProt P52655), for which the log2 fold change is 0.025.
On the same count and under the same terms, in the case of HECTD3 (UniProt Q5T447) it was -0.06.
The same measure, in the same setting: for IARS2 (UniProt Q9NSE4) the value was 0.004; for GLUD2 (UniProt P49448), -0.001.
As for HMGN5 (UniProt Q5JSK9), the log2 fold change is -0.067.
On the same count and under the same terms, for INTS14 (UniProt Q96SY0) the value was 0.067.
Still for that read-out and setting: for HMBOX1 isoform 5 (UniProt Q6NT76) the value was 0.016; for IGF2BP2 (UniProt Q9Y6M1), -0.041.
As to HDHD5 (UniProt Q9BXW7), the log2 fold change is 0.
Take HEATR6 (UniProt Q6AI08): the log2 fold change was -0.039.
The same measure, in the same setting: for HADHB (UniProt P55084) the value was 0.053; for GRB10 (UniProt Q13322), 0.03; for GSTZ1 (UniProt G3V4T6), 0.035.
For the target HNRNPM (UniProt M0QZM1), the log2 fold change is -0.093.
Same read-out and setting: for HDAC2 (UniProt Q92769) the value was 0.004.
The same measure, in the same setting: for GPA33 (UniProt Q99795) the value was 0.007; for IMPDH2 (UniProt P12268), 0; for HDAC1 (UniProt Q13547), -0.04.
Same read-out and setting: for GLYR1 (UniProt Q49A26) the value was -0.179; for HS1BP3 (UniProt Q53T59), 0.018.
In the case of HNRNPLL (UniProt Q8WVV9), the log2 fold change was 0.018.
Turning to ICAM2 (UniProt P13598), the log2 fold change is 0.03.
Turning to HADHA (UniProt P40939), the log2 fold change was 0.065.
On the same count and under the same terms, for GTF3C5 isoform 3 (UniProt Q9Y5Q8) the value was -0.024; for GOLPH3L (UniProt Q9H4A5), -0.046; for IRAK1 (UniProt P51617), -0.146.
Still for that read-out and setting: in the case of GSTCD (UniProt Q8NEC7) it was -0.048; in that of HNRNPL, A0A3B3ITJ4, -0.063; in that of IMMT (UniProt C9J406), -0.055.
On the same count and under the same terms, in the case of HNRNPD isoform 2 (UniProt Q14103) it was 0.059; in that of GPR108 (UniProt Q9NPR9), 0.059.
HAUS7 isoform 2 (UniProt Q99871): the log2 fold change was 0.163.
Same read-out and setting: in the case of GSE1 (UniProt Q14687) it was -0.031.
On the same count and under the same terms, for KARS1 (UniProt Q15046) the value was 0.005; for HELQ (UniProt Q8TDG4), 0.033.

Compound in a further assay: CC1=C(SC2=C1C(=N[C@H](C3=NN=C(N32)C)CC(=O)N)C4=CC=C(C=C4)Cl)C
Described as above. Summed up:
as §1
Turning to GTF2A1 (UniProt P52655), the log2 fold change is -0.033.
As for HECTD3 (UniProt Q5T447), the log2 fold change was 0.038.
On the same count and under the same terms, for IARS2 (UniProt Q9NSE4) the value was 0.013; for GLUD2 (UniProt P49448), 0.031; for HMGN5 (UniProt Q5JSK9), 0.015.
Same read-out and setting: in the case of INTS14 (UniProt Q96SY0) it was 0.034; in that of HMBOX1 isoform 5 (UniProt Q6NT76), -0.008.
For the target IGF2BP2 (UniProt Q9Y6M1), the log2 fold change is -0.004.
The same measure, in the same setting: for HDHD5 (UniProt Q9BXW7) the value was 0.071; for HEATR6 (UniProt Q6AI08), -0.086.
HADHB (UniProt P55084): the log2 fold change was 0.021.
In the case of GRB10 (UniProt Q13322), the log2 fold change was 0.022.
Still for that read-out and setting: in the case of GSTZ1 (UniProt G3V4T6) it was 0.002; in that of HNRNPM (UniProt M0QZM1), -0.092; in that of HDAC2 (UniProt Q92769), 0.002.
For GPA33 (UniProt Q99795), the log2 fold change is 0.024.
In the case of IMPDH2 (UniProt P12268), the log2 fold change was -0.014.
The same measure, in the same setting: in the case of HDAC1 (UniProt Q13547) it was 0.02; in that of GLYR1 (UniProt Q49A26), 0.066; in that of HS1BP3 (UniProt Q53T59), -0.03.
On to HNRNPLL (UniProt Q8WVV9), for which the log2 fold change is 0.028.
For ICAM2 (UniProt P13598), the log2 fold change is -0.025.
Same read-out and setting: in the case of HADHA (UniProt P40939) it was -0.006.
On the same count and under the same terms, for GTF3C5 isoform 3 (UniProt Q9Y5Q8) the value was 0.001; for GOLPH3L (UniProt Q9H4A5), 0.005.
On the same count and under the same terms, in the case of IRAK1 (UniProt P51617) it was -0.028; in that of GSTCD (UniProt Q8NEC7), -0.048.
Consider HNRNPL, A0A3B3ITJ4, for which the log2 fold change is -0.011.
IMMT (UniProt C9J406): the log2 fold change is 0.041.
Consider HNRNPD isoform 2 (UniProt Q14103), for which the log2 fold change was -0.015.
As to GPR108 (UniProt Q9NPR9), the log2 fold change is -0.053.
For the target HAUS7 isoform 2 (UniProt Q99871), the log2 fold change was 0.036.
For GSE1 (UniProt Q14687), the log2 fold change was 0.005.
The same measure, in the same setting: for KARS1 (UniProt Q15046) the value was 0.019.
Still for that read-out and setting: for HELQ (UniProt Q8TDG4) the value was 0.028.
